# Results filed as inconclusive are left out. The source made the active and inactive calls. Rule for the calls, unless noted: active = hit-call score of the fitted dose curve at least 0.9, where 1 is the maximum; inconclusive = response in the unintended direction; inactive = score below 0.9.
# Key:
# [1] = system: rat CYP2C6, gene 293989; experiment: NVS_ADME_rCYP2C6: NovaScreen (NVS) CYP450-related Enzyme Activity (ADME) Assay for rat CYP2C6 (AID 2283120)
# In short: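 Cell-free recombinant rat CYP2C6 with fluorogenic substrate, read by fluorescence 1 h after dosing; acetonitrile as negative control. Primary screen at 10 uM in duplicate, actives then in concentration-response up to 20 uM.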
# [2] = UKN5_HCS_SBAD2_neurite_outgrowth: University of Konstanz (UKN) Leist Lab Neurite Outgrowth Assay in human iPSC-derived immature Dorsal Root Ganglia Neurons (UKN5) (AID 2284070; active = hit-call score of the fitted dose curve at least 0.9, where 1 is the maximum; inactive = score below 0.9); settings: actives raise or lower the signal
# In short: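 Read-out: calcein-AM-stained neurite area by high-content imaging, Hoechst H-33342 for viability, after 24 h exposure of iPSC-derived immature dorsal root ganglia neurons. Activity fitted in both directions relative to DMSO baseline.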
# [3] = UKN4_HCS_LUHMES_neurite_outgrowth: University of Konstanz (UKN) Leist Lab Neurite Outgrowth Assay in human LUHMES cells (UKN4) (AID 2284206; active = hit-call score of the fitted dose curve at least 0.9, where 1 is the maximum; inactive = score below 0.9); settings: actives raise or lower the signal
# In short: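 Day 0 switch to differentiation medium; day 2 replate (30000 cells/well) without cAMP and GDNF; compounds added 30 min–2 h later. At 23.5 h, 30 min calcein-AM/H-33342 live stain, then imaging.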
# [4] = UKN4_HCS_LUHMES_cell_viability: Viability Assessment in the University of Konstanz (UKN) Leist Lab Neurite Outgrowth Assay in human LUHMES cells (UKN4) (AID 2284232; active = hit-call score of the fitted dose curve at least 0.9, where 1 is the maximum; inactive = score below 0.9)
# In short: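 Fluorescence intensity from high-content imaging of Hoechst H-33342/calcein-AM-stained cells served as the viability read-out. Human LUHMES precursors were differentiated 2 days, replated and treated 24 h; curves were fitted bidirectionally against DMSO.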
# [5] = UKN2_HCS_IMR90_cell_viability: Viability Assessment in the University of Konstanz (UKN) Leist Lab Neural Crest Cell Migration Assay in human induced IMR90 Pluripotent Stem Cells (UKN2) (AID 2284233; active = hit-call score of the fitted dose curve at least 0.9, where 1 is the maximum; inactive = score below 0.9;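 note: viability of neural crest cells differentiated from IMR90 iPSC measured by calcein-AM fluorescence imaging; cells exposed to compound for 24 h after a 24 h migration phase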)
# In short: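 iPSC-derived (IMR90) neural crest cells seeded around silicone stoppers on PLO/laminin/fibronectin; after 24 h migration in N2-S with EGF/FGF, chemical added for 24 h. Calcein-AM/Hoechst stained 30 min, high-content imaged; bidirectional fit versus DMSO.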
# [6] = CCTE_Shafer_MEA_acute_AB: CCTE's Alamar Blue Assay for Cytotoxicity in the Neural Acute Assay, Shafer Lab (AID 2284069);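 note: active compounds lower the viability signal compared with DMSO wells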
# In short: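 Read-out: resazurin fluorescence (ex 544, em 590 nm) after CTB reagent at 1:6 dilution in fresh media. Cells: primary rat cortical neuron networks, DIV 13 or 15, chemically exposed on MEA plates; DMSO as negative control/baseline.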
# [7] = molecular target: rat Neonicotinoid receptor (NNR), Chrna7 (gene 25302) (UniProt Q05941); experiment: NVS_LGIC_rNNR_BungSens: NovaScreen (NVS) Ligand-Gated Ion Channel Assay for rat Neonicotinoid receptor (NNR) (AID 2283315)
# Sequence of rat Neonicotinoid receptor (NNR), Chrna7 (gene 25302) (Q05941 whole entry, looked up): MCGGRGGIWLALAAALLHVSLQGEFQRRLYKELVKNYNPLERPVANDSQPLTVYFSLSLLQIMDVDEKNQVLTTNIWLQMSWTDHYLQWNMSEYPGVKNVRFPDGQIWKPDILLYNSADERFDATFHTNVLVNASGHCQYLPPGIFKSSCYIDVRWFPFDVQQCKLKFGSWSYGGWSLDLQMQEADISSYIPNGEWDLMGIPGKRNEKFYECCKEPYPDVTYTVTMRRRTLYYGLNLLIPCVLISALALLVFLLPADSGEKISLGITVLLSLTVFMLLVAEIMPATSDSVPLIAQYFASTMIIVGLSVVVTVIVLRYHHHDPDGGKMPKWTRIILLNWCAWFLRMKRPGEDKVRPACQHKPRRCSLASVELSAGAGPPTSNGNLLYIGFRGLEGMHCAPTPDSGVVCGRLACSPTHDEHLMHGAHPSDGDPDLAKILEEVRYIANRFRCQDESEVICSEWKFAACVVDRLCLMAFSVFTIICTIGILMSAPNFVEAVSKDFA
# In short: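 Radioligand displacement binding on rat cortical membranes, 2.5 h incubation, filtration and scintillation counting. Loss of specific binding fitted relative to DMSO.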
# [8] = CEETOX_H295R_11DCORT_noMTC: CeeTox H295R High-throughput Steroidogenesis Assay for 11-Deoxycortisol (11DCORT), maximum tolerated concentration (MTC) filtered results only (AID 2283911; active = hit-call score of the fitted dose curve at least 0.9, where 1 is the maximum; inactive = score below 0.9); settings: actives raise or lower the signal
# In short: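 Forskolin-primed (10 uM, 48 h) H295R adrenal cells are dosed for 48 h at 0.1% DMSO; medium 11-deoxycortisol is quantified by LC-MS/MS against a 7-point standard curve, with activity fitted in both directions versus DMSO.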
# [9] = CEETOX_H295R_OHPREG_noMTC: CeeTox H295R High-throughput Steroidogenesis Assay for OH-Pregnenolone (OHPREG), maximum tolerated concentration (MTC) filtered results only (AID 2283912; active = hit-call score of the fitted dose curve at least 0.9, where 1 is the maximum; inactive = score below 0.9); settings: actives raise or lower the signal
# In short: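 H295R human adrenal cells, forskolin-prestimulated (10 uM, 48 h), then exposed to test chemical in 0.1% DMSO for 48 h. 17alpha-hydroxypregnenolone in medium measured by HPLC-MS/MS after MTBE extraction; bidirectional fit versus DMSO, concentrations not MTC-filtered.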
# [10] = CEETOX_H295R_OHPROG_noMTC: CeeTox H295R High-throughput Steroidogenesis Assay for OH-Progesterone (OHPROG), maximum tolerated concentration (MTC) filtered results only (AID 2283914; active = hit-call score of the fitted dose curve at least 0.9, where 1 is the maximum; inactive = score below 0.9); settings: actives raise or lower the signal
# In short: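 H295R human adrenal cells prestimulated 48 h with 10 uM forskolin, then exposed 48 h to test chemical (0.1% DMSO final). Medium 17alpha-hydroxyprogesterone extracted with MTBE, quantified by HPLC-MS/MS; bidirectional fit versus DMSO, concentrations not MTC-filtered.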
# [11] = molecular target: frog Thyroid hormone Receptor alpha (TRa), thra-a (gene 397942) (UniProt P15204); experiment: ATG_frTRa_XSP2: Attagene TRANS-FACTORIAL Multi-Species (XSP2) HepG2 Assay for frog Thyroid hormone Receptor alpha (TRa) (AID 2283839)
# Sequence of frog Thyroid hormone Receptor alpha (TRa), thra-a (gene 397942) (P15204 whole entry, looked up, the tested form may be a part): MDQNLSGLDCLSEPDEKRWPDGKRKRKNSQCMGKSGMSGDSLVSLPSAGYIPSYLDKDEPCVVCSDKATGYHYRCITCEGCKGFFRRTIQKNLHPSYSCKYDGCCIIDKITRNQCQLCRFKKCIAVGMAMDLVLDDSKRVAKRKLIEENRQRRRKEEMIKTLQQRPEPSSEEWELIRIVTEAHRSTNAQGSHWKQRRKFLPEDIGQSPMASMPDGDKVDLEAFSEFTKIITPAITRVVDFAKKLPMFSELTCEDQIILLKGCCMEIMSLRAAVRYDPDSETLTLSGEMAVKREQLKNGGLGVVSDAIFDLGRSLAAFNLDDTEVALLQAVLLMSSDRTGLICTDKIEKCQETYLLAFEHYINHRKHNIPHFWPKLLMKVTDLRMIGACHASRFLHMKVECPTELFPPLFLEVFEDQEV
# In short: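 Chimeric frog TRα-GAL4 activity in human liver cells measures reporter transcript induction 24 h post-dose. Detection uses RT-PCR, HpaI-digested labelled products and fluorescence capillary electrophoresis; DMSO serves as negative control.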
# [12] = CCTE_Shafer_MEA_dev_AB: CCTE's Alamar Blue Assay for Cytotoxicity in the Neural Network Formation Assay, Shafer Lab (AID 2284083);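 note: resazurin reduction fluorescence as viability of cultured neurons; twelve days of exposure from plating with re-dosing on DIV 5 and 9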
# In short: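 Rat cortical primary cultures, 1.5 x 10^5 cells/well on MEA; continuous compound exposure over 12 days of network development, re-dosed with full medium change DIV 5 and 9. Alamar Blue fluorescence; loss of signal = cytotoxicity vs DMSO baseline.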
# [13] = molecular target: sheep Cyclooxygenase-1 (Cox1), PTGS1 (gene 443551) (UniProt P05979); experiment: NVS_ENZ_oCOX1: NovaScreen (NVS) Enzymatic Assay for sheep Cyclooxygenase-1 (Cox1) (AID 2283239);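 note: actives reduce cyclooxygenase activity so potencies are for inhibitors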
# Sequence of sheep Cyclooxygenase-1 (Cox1), PTGS1 (gene 443551) (P05979 whole entry, looked up): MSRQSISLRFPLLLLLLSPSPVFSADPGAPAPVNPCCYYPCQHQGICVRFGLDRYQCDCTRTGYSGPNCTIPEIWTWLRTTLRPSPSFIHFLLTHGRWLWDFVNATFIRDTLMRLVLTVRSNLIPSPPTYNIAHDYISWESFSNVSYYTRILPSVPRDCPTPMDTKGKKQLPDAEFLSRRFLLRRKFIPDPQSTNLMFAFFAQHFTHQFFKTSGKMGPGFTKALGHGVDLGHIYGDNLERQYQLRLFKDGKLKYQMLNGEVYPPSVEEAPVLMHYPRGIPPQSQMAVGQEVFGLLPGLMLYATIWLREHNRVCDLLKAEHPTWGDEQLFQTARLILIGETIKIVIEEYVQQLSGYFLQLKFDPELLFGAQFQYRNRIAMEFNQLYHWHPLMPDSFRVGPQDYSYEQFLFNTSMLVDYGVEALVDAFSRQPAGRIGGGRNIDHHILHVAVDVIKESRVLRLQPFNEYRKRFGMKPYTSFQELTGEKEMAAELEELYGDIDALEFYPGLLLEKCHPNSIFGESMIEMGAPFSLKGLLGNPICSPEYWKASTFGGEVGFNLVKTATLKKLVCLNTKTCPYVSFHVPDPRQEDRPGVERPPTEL
# In short: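 Tested in duplicate at 25 uM, then in concentration series if active, against seminal vesicle extract from sheep. Enzyme activity was measured colorimetrically at 0.66 hour and normalised to DMSO.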
# [14] = molecular target: Estrogen receptor (Homo sapiens) (UniProt P03372); experiment: CCTE_Deisenroth_AIME_384WELL_LUC_Active: CCTE's 384-well Estrogen Receptor Transactivation Assay with AIME metabolic competence (ERTA luciferase; metabolism positive), Deisenroth Lab (AID 2284030)
# Sequence of Estrogen receptor (Homo sapiens) (P03372 whole entry, looked up): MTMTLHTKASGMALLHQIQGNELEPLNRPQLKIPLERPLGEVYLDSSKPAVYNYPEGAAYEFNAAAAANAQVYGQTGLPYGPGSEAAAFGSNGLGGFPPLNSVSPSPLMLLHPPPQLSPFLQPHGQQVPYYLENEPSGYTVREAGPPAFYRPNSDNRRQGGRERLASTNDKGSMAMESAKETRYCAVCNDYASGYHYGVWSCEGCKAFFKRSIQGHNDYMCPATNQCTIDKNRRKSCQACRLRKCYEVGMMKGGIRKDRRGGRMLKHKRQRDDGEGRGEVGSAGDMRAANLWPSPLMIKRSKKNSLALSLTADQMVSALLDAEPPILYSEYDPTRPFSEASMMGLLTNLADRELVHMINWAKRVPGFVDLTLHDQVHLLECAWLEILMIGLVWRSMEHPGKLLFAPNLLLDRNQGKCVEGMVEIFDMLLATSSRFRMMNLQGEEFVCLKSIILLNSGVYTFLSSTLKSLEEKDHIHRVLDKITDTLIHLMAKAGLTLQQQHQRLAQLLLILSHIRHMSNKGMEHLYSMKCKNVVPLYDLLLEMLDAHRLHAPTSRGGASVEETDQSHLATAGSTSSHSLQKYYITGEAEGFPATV
# In short: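 Estrogenic luciferase signal in VM7Luc4E2 cells is measured at 24 hour, after chemicals have been preconditioned 2 hours with PB/BNF-induced rat hepatic S9 in alginate. Gain of signal is fitted relative to 17beta-estradiol, across 0.002 - 200 uM.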
# [15] = molecular target: Estrogen receptor (Homo sapiens) (UniProt P03372); experiment: CCTE_Deisenroth_AIME_384WELL_LUC_Inactive: CCTE's 384-well Estrogen Receptor Transactivation Assay without AIME metabolic competence (ERTA luciferase; metabolism negative), Deisenroth Lab (AID 2284038);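 note: VM7Luc4E2 breast cells given medium preincubated 2 h with S9-free microspheres; hits raise estrogen receptor luciferase signal so potencies reflect agonists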
# In short: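 Metabolism-negative mode: chemicals (10-point, 0.002–200 uM) held 2 h with alginate-water microspheres, then conditioned medium applied to VM7Luc4E2 cells for 24 h. Luciferase induction referenced to 17beta-estradiol.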
# [16] = molecular target: Estrogen receptor (Homo sapiens) (UniProt P03372); experiment: CCTE_Deisenroth_AIME_384WELL_LUC_Shift: CCTE's 384-well Estrogen Receptor Transactivation Assay with AIME metabolic competence data shift (ERTA luciferase; difference in metabolism positive and negative), Deisenroth Lab (AID 2284041; active = hit-call score of the fitted dose curve at least 0.9, where 1 is the maximum; inactive = score below 0.9;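 note: shift is response with S9 minus without S9 so positive means metabolism raised ER signal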)
# In short: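 Here, parent compounds undergo 2 h phase I metabolism by PB/BNF-induced rat S9 before 24 h transactivation in VM7Luc4E2 cells; the curve models S9-positive minus S9-negative response over a 10-point series.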
# [17] = system: zebrafish Androgen Receptor (AR), gene 100005148; experiment: ATG_zfAR_XSP1: Attagene TRANS-FACTORIAL Multi-Species (XSP1) HepG2 Assay for zebrafish Androgen Receptor (AR) (AID 2283771)
# In short: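 HepG2 cells were transiently transfected with a zebrafish AR-GAL4 reporter system and partially stimulated with 3 nM 6-alpha-fluorotestosterone. Reporter mRNA was measured after 24 h dosing by RT-PCR with capillary electrophoresis, and gain-of-signal was fitted relative to DMSO.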
# [18] = molecular target: Nuclear receptor subfamily 1 group I member 2 (Mus musculus) (UniProt O54915); experiment: ATG_mPXR_XSP1: Attagene TRANS-FACTORIAL Multi-Species (XSP1) HepG2 Assay for mouse Pregnane X Receptor (PXR) (AID 2283803)
# Sequence of Nuclear receptor subfamily 1 group I member 2 (Mus musculus) (O54915 whole entry, looked up, the tested form may be a part): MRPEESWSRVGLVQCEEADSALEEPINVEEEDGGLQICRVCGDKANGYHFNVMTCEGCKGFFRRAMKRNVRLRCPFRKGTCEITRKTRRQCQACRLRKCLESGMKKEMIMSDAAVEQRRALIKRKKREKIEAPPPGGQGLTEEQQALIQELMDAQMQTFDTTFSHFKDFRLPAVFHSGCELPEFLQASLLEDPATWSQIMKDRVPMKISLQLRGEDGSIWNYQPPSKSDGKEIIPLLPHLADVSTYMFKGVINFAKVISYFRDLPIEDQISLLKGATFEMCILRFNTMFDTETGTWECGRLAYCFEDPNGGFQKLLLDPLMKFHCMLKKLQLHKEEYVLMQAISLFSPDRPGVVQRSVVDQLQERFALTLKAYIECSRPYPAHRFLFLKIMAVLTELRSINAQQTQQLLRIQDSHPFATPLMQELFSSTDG
# In short: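 Transiently transfected HepG2 cells expressing a receptor-Gal4 chimera drive a GAL4-UAS reporter; 3 nM 6-alpha-fluorotestosterone included. Reporter mRNA read 24 h post-dose by RT-PCR and capillary electrophoresis; gain of signal relative to DMSO.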
# [19] = ATG_M_19_XSP2: Attagene TRANS-FACTORIAL Multi-Species (XSP2) HepG2 Assay for M32 Transcription Factor (Internal Marker) (AID 2283822)
# In short: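 Internal background marker in a multi-species nuclear receptor TRANS panel: transfected HepG2 cells exposed 24 h, with 3 nM 6-alpha-fluorotestosterone and 1.5 nM norgestrel present. Readout is RT-PCR of reporter transcripts resolved by capillary electrophoresis, gain-of-signal versus DMSO.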
# [20] = molecular target: Nuclear receptor subfamily 1 group I member 2 (Mus musculus) (UniProt O54915); experiment: ATG_mPXR_XSP2: Attagene TRANS-FACTORIAL Multi-Species (XSP1) HepG2 Assay for mouse Pregnane X Receptor (PXR) (AID 2283831)
# In short: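 Fluorescence signals from capillary electrophoresis of RT-PCR-amplified reporter mRNA give the readout, gain-of-signal versus DMSO. Transfected HepG2 cells, 24 h dosing, medium contained 3 nM 6-alpha-fluorotestosterone and 1.5 nM norgestrel.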
compound,measurement,setting,value
CC1(C)[C@H](C(=O)O[C@H](C#N)c2cccc(Oc3ccccc3)c2)[C@@H]1C=C(Br)Br,outcome,[1],inactive
same,AC50,[2],111 µM (active)
same,outcome,[3],inactive
same,outcome,[4],inactive
same,outcome,[5],inactive
O=c1c2ccccc2c(=O)c2c1cc(Cl)c1[nH]c3c([nH]c12)c(Cl)cc1c(=O)c2ccccc2c(=O)c13,outcome,[6],inactive
CCc1cc(C)cc(CC)c1-c1c(OC(=O)C(C)(C)C)n2n(c1=O)CCOCC2,AC50,[7],6.11 µM (active)
C[C@]12CC[C@H](O)C[C@H]1CC[C@@H]1[C@@H]2C[C@@H](O)[C@]2(C)[C@@H](C3=CC(=O)OC3)CC[C@]12O,AC50,[8],5.79 µM (active)
same,AC50,[9],1.28 µM (active)
same,AC50,[10],5.47 µM (active)
CC(C)(c1cc(Cl)c(O)c(Cl)c1)c1cc(Cl)c(O)c(Cl)c1,outcome,[11],inactive
Cc1ccc(OP(=O)(Oc2ccc(C)cc2)Oc2ccc(C)cc2)cc1 (tested in a mixture with another compound),outcome,[12],inactive
CC(C)(C)C(=O)CCl,outcome,[13],inactive
O=P1(NCCCl)OCCCN1CCCl (stereo not given),outcome,[13],inactive
Cc1cc(C)c(C2=C(OC(=O)CC(C)(C)C)C3(CCCC3)OC2=O)c(C)c1,outcome,[14],inactive
same,outcome,[15],inactive
same,outcome,[16],inactive
CCCC=NO,outcome,[14],inactive
same,outcome,[15],inactive
same,outcome,[16],inactive
CC1CCCC1.[C-]#[O+].[C-]#[O+].[C-]#[O+].[Mn],outcome,[12],inactive
CC(C)CCCCCCCOC(=O)c1ccccc1C(=O)OCCCCCCCC(C)C,outcome,[17],inactive
same,AC50,[18],0.611 µM (active)
same,outcome,[19],inactive
same,AC50,[20],1.52 µM (active)
same,outcome,[11],inactive
CC(=O)c1cc2c(cc1C)C(C)(C)C(C)CC2(C)C (stereo not given),AC50,[17],64.4 µM (active)
same,AC50,[18],1 µM (active)
same,outcome,[19],inactive
same,AC50,[20],1.8 µM (active)

# Reference: PubChem BioAssay (EPA / NIEHS)
